A selection: hits, their analogues and other compounds. The true share with any hit is near 6.7%.
Pf Dd2 growth – inhibitors of Plasmodium falciparum Dd2 growth. actives 2.3% (n = 94,000). P. falciparum Dd2 growth, SYBR Green, 72 h; stronger effect = lower value. activity change, % at 10 µM; in the data active = activity change below about -80%
T cruzi growth – inhibitors of T. cruzi proliferation | inhibition, % at 8.34 µM | actives 5.9% (n = 77,000) | T. cruzi beta-gal in NIH3T3, GalScreen luminescence, 90 h | AID 624255;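 active = mean inhibition above about 93%, with at least 55% of replicates each passing it, limit read from the data, passing the limit was not always enough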
C diff growth – blocks growth of Clostridium difficile; Clostridium difficile clinical isolate growth, OD600, 24 h; stronger effect = lower value; growth activity, negative = inhibition, % at 16 µg/mL (by protocol); actives 0.25% (n = 86,000); AID 1259249;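 active = mean growth activity at or below -80% and every replicate also at or below -80%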;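 note: 0% = DMSO wells and -100% = levofloxacin 16 µg/mL wells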
* = called active by the depositor.

N#C[C@@H]1[C@@H](c2ccc(C#CC3CCCC3)cc2)[C@H](CO)N1C(=O)Nc1ccc(F)cc1 was read as Pf Dd2 growth -24, T cruzi growth 92 and C diff growth 0.
`Cc1ccc(S(=O)(=O)N[C@H]2C=C[C@H](CC(=O)N3CCN(c4ccccc4)CC3)O[C@@H]2CO)cc1` gave Pf Dd2 growth -3, T cruzi growth 31 and C diff growth -1.
`O=C(NC1CCCC1)N1CCCCN2[C@H](CO)[C@@H](c3ccc(-c4cccnc4)cc3)[C@@H]2C1` gave Pf Dd2 growth -39, T cruzi growth 59 and C diff growth 8.
For C[C@@H]1CN([C@H](C)CO)C(=O)c2cc(C#Cc3ccccc3F)cnc2O[C@H]1CN(C)C(=O)Cc1ccncc1 the results were Pf Dd2 growth -84*, T cruzi growth 97 and C diff growth 2.
COc1cccc(CN(C)C[C@@H]2OCc3ccccc3-c3ccccc3C(=O)N([C@@H](C)CO)C[C@@H]2C)c1 was read as Pf Dd2 growth -12, T cruzi growth 49 and C diff growth -8.
For O=C(C[C@@H]1CC[C@@H]2[C@H](COC[C@@H](O)CN2C(=O)Nc2ccc(Cl)c(Cl)c2)O1)NC1CCC1 the results were T cruzi growth -86 and C diff growth -98*.
Screening C[C@@H]1CN([C@H](C)CO)C(=O)c2cc(NS(=O)(=O)c3ccc(F)cc3)ccc2O[C@@H](C)CCCCO[C@H]1CN(C)S(=O)(=O)c1ccc(F)cc1 returned Pf Dd2 growth -51 and C diff growth -25.
Screening C[C@@H]1CCCCO[C@H](CN(C)C(=O)C2CCCCC2)[C@@H](C)CN([C@H](C)CO)C(=O)c2cc(NS(=O)(=O)c3ccc(Cl)cc3)ccc2O1 returned Pf Dd2 growth -52, T cruzi growth 60 and C diff growth -7.
`CN(C)c1ccc2c(c1)[C@@H]1C[C@@H](CC(=O)NCc3ccc(-c4ccccc4)cc3)O[C@H](CO)[C@@H]1O2` gave Pf Dd2 growth -46, T cruzi growth 77 and C diff growth -19.
COc1ccc(S(=O)(=O)N(C)C[C@H]2OCCCC[C@@H](C)Oc3ccc(NS(=O)(=O)c4ccc(Cl)cc4)cc3C(=O)N([C@H](C)CO)C[C@H]2C)cc1 was read as Pf Dd2 growth -90* and C diff growth -2.
`C[C@H](CO)N1C[C@H](C)[C@@H](CN(C)C)OCCCC[C@H](C)Oc2ccc(NC(=O)Nc3ccc(F)cc3)cc2C1=O` gave Pf Dd2 growth 0, T cruzi growth 8 and C diff growth 3.
C[C@@H]1CN([C@H](C)CO)C(=O)Cc2cc(NS(=O)(=O)c3ccccc3)ccc2O[C@H]1CN(C)S(=O)(=O)c1cn(C)cn1 was read as Pf Dd2 growth 36, T cruzi growth 6 and C diff growth 6.
For C[C@H](CO)N1C[C@H](C)[C@@H](CN(C)C)Oc2cc(-c3ccccc3)ccc2S1(=O)=O the results were Pf Dd2 growth 1 and C diff growth 0.
Screening CN1C(=O)c2cc(NC(=O)Cc3ccccc3)ccc2OC[C@@H]2O[C@@H](CC(=O)NC3CCC3)CC[C@@H]21 returned Pf Dd2 growth -4, T cruzi growth 1 and C diff growth -3.
C[C@@H]1CCCCO[C@H](CN(C)C(=O)Nc2ccc(C(F)(F)F)cc2)[C@@H](C)CN([C@@H](C)CO)C(=O)c2cc(NC(=O)CCC(F)(F)F)ccc2O1 was read as Pf Dd2 growth -73, T cruzi growth 94 and C diff growth -3.
`COc1ccc2c3c([nH]c2c1)[C@@H](CO)N(C(=O)CN(C)C)CC31CCN(CC2CCCCC2)CC1` gave Pf Dd2 growth -87* and C diff growth 5.
CC(C)CC#Cc1cnc2c(c1)C(=O)N([C@H](C)CO)C[C@@H](C)[C@@H](CN(C)Cc1cncnc1)O2 was read as T cruzi growth 10 and C diff growth 0.
`COc1ccc(S(=O)(=O)N(C)C[C@@H]2Oc3cc(C4=CCCC4)ccc3S(=O)(=O)N([C@H](C)CO)C[C@H]2C)cc1` gave Pf Dd2 growth -43, T cruzi growth 24 and C diff growth 15.
`C=CCOC(=O)[C@@H]1[C@H]2C(=O)O[C@H](c3ccccc3)[C@H](c3ccccc3)N2[C@H](c2ccc(OCCOC(=O)[C@@H]3C[C@@H]4C(=O)NCC(=O)N4[C@@H]3c3ccc(O)cc3)cc2)[C@@]12C(=O)Nc1ccc(I)cc12` gave C diff growth 16.
Screening C[C@@H]1CN([C@H](C)CO)C(=O)c2cc(NC(=O)Nc3ccc4c(c3)OCO4)ccc2O[C@@H](C)CCCCO[C@@H]1CN(C)S(=O)(=O)c1cccs1 returned Pf Dd2 growth -92*, T cruzi growth 64 and C diff growth 10.
Screening COCC(=O)N[C@H]1C=C[C@H](CC(=O)NCc2ccc(Cl)cc2)O[C@H]1CO returned Pf Dd2 growth 1 and T cruzi growth -25.
For C[C@@H]1CCCCO[C@H](CN(C)Cc2ccc(Cl)c(Cl)c2)[C@@H](C)CN([C@@H](C)CO)C(=O)c2cc(NC(=O)c3ccccc3)ccc2O1 the results were Pf Dd2 growth -90* and C diff growth 22.
Screening C[C@@H]1CCCCO[C@@H](CN(C)S(=O)(=O)c2ccc(Cl)cc2)[C@@H](C)CN([C@H](C)CO)C(=O)c2cc(NC(=O)Nc3ccc(C(F)(F)F)cc3)ccc2O1 returned Pf Dd2 growth -86*, T cruzi growth 87 and C diff growth 19.
`CNC(=O)C[C@H]1CC[C@@H]2[C@H](COC[C@@H](O)CN2C(=O)Nc2ccc(Cl)c(Cl)c2)O1` gave Pf Dd2 growth -8, T cruzi growth 20 and C diff growth 0.
For COc1ccc(S(=O)(=O)N(C)C[C@H]2Oc3c(NC(=O)CCCCCC(=O)Nc4ccccc4N)cccc3C(=O)N([C@@H](C)CO)C[C@H]2C)cc1 the results were Pf Dd2 growth -92* and C diff growth -6.
For C[C@H](CO)N1C[C@H](C)[C@@H](CN(C)Cc2ccc(C(=O)Nc3ccccc3N)cc2)Oc2c(NC(=O)Nc3ccc(F)cc3)cccc2C1=O the results were Pf Dd2 growth -85* and C diff growth -4.
For C[C@@H]1CN([C@@H](C)CO)C(=O)c2cc(C3=CCCC3)cnc2O[C@H]1CN(C)S(C)(=O)=O the results were Pf Dd2 growth 17 and C diff growth 0.
Screening C[C@H](CO)N1C[C@H](C)[C@H](CN(C)Cc2ccc(-c3ccccc3)cc2)Oc2ccc(NS(=O)(=O)c3ccc(F)cc3)cc2C1=O returned Pf Dd2 growth 0, T cruzi growth 75 and C diff growth 19.
For COc1cccc(S(=O)(=O)Nc2ccc3c(c2)[C@H]2C[C@@H](CC(=O)NCc4cccc(F)c4)O[C@@H](CO)[C@H]2O3)c1 the results were Pf Dd2 growth -22, T cruzi growth 41 and C diff growth -7.
C[C@H](CO)N1C[C@H](C)[C@H](CN(C)Cc2ccc(Cl)c(Cl)c2)OCCCC[C@H](C)Oc2ccc(NC(=O)c3ccccc3)cc2C1=O was read as Pf Dd2 growth 9 and C diff growth 26.

Compound activity: PubChem BioAssay, Broad Institute
